Reference: PubChem BioAssay AID1159580 (chemical genetic matrix, 2015)
Screen size: about 5,500 compounds; about 2,000 (36%) were called active. Another 18% or so got no clear call; they are omitted. Rule as the data show it: active = normalized growth mostly below about 0.91 (no sharp cut-off); inconclusive = no clear call, values can overlap the other calls; inactive = mostly above about 0.92. This is one part of the list.

Test: chemical genetic growth profiling, strain panel (AID 1159580);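 also: tested at 20 µM; growth read once vehicle control cultures reached saturation at 30 °C; 1 = growth at the plate median or of vehicle wells; lower values mean less growth of the strain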
Details: S. cerevisiae deletion strains, growth OD

Measured: normalized growth

CC(C)c1cccc(O)c(=O)c1
active: locus YAL021C, strain ccr4, hits give low values 0.0678 | locus YAL026C, strain drs2, hits give low values 0.0622 | locus YAL030W, strain snc1, hits give low values 0.0616 | locus YBL061C, strain skt5, hits give low values 0.0689 | locus YBR009C, strain hhf1, hits give low values 0.0635 | locus YBR023C, strain chs3, hits give low values 0.0691 | locus YBR171W, strain sec66, hits give low values 0.0935 | locus YBR231C, strain swc5, hits give low values 0.0694 | locus YBR279W, strain paf1, hits give low values 0.0689 | locus YCL011C, strain gbp2, hits give low values 0.0593 | locus YCL016C, strain dcc1, hits give low values 0.0739 | locus YCL069W, strain vba3, hits give low values 0.0926 | locus YCR088W, strain abp1, hits give low values 0.0649 | locus YDL005C, strain med2, hits give low values 0.0881 | locus YDL040C, strain nat1, hits give low values 0.0703 | locus YDR001C, strain nth1, hits give low values 0.0642 | locus YDR069C, strain doa4, hits give low values 0.0633 | locus YDR137W, strain rgp1, hits give low values 0.0985 | locus YDR159W, strain sac3, hits give low values 0.0917 | locus YDR195W, strain ref2 0.166 | locus YDR297W, strain sur2, hits give low values 0.0622 | locus YDR334W, strain swr1, hits give low values 0.0664 | locus YDR335W, strain msn5, hits give low values 0.0638 | locus YDR392W, strain spt3, hits give low values 0.0887 | locus YEL003W, strain gim4, hits give low values 0.0581 | locus YEL037C, strain rad23, hits give low values 0.0615 | locus YEL061C, strain CIN8 (second series), hits give low values 0.0653 | locus YER015W, strain faa2, hits give low values 0.0615 | locus YER016W, strain bim1, hits give low values 0.067 | locus YER111C, strain swi4, hits give low values 0.0815 | locus YER155C, strain BEM2 (second series), hits give low values 0.0927 | locus YFR010W, strain ubp6, hits give low values 0.072 | locus YGL167C, strain pmr1, hits give low values 0.091 | locus YGL173C, strain kem1, hits give low values 0.0718 | locus YGL227W, strain vid30, hits give low values 0.0687 | locus YGL240W, strain doc1, hits give low values 0.0871 | locus YGL253W, strain hxk2, hits give low values 0.0611 | locus YHR013C, strain ard1, hits give low values 0.113 | locus YHR027C, strain rpn1, hits give low values 0.0609 | locus YHR030C, strain SLT2, hits give low values 0.126 | locus YHR079C, strain IRE1, hits give low values 0.146 | locus YHR142W, strain chs7, hits give low values 0.0743 | locus YJL092W, strain hpr5, hits give low values 0.0677 | locus YJL095W, strain BCK1 (second series), hits give low values 0.0581 | locus YJL095W, strain BCK1, hits give low values 0.145 | locus YJL115W, strain asf1, hits give low values 0.0902 | locus YJL129C, strain trk1, hits give low values 0.0856 | locus YJL154C, strain vps35, hits give low values 0.0621 | locus YJL164C, strain tpk1, hits give low values 0.0686 | locus YJL166W, strain qcr8, hits give low values 0.0625 | locus YJR066W, strain TOR1, hits give low values 0.0572 | locus YKL160W, strain elf1, hits give low values 0.0788 | locus YKR026C, strain gcn3, hits give low values 0.0743 | locus YKR091W, strain srl3, hits give low values 0.0697 | locus YLL001W, strain dnm1, hits give low values 0.0706 | locus YLL026W, hits give low values 0.0634 | locus YLL041C, strain sdh2, hits give low values 0.0616 | locus YLR027C, strain aat2, hits give low values 0.0581 | locus YLR113W, strain HOG1, hits give low values 0.217 | locus YLR221C, strain rsa3, hits give low values 0.059 | locus YLR258W, strain gsy2, hits give low values 0.0639 | locus YLR262C, strain YPT6 (second series), hits give low values 0.0819 | locus YLR320W, strain mms22, hits give low values 0.0828 | locus YLR342W, strain FKS1, hits give low values 0.0743 | locus YLR357W, strain rsc2, hits give low values 0.136 | locus YLR370C, strain arc18, hits give low values 0.0652 | locus YLR384C, strain iki3, hits give low values 0.0711 | locus YML120C, strain ndi1, hits give low values 0.0618 | locus YMR058W, strain fet3, hits give low values 0.0629 | locus YMR125W, strain sto1, hits give low values 0.0871 | locus YMR129W, hits give low values 0.0613 | locus YMR205C, strain PFK2, hits give low values 0.091 | locus YMR231W, strain pep5, hits give low values 0.0803 | locus YNL071W, strain lat1, hits give low values 0.0663 | locus YNL183C, strain NPR1, hits give low values 0.0186 | locus YNL209W, strain ssb2, hits give low values 0.0585 | locus YNL248C, strain rpa49, hits give low values 0.0753 | locus YNL322C, strain KRE1 (second series), hits give low values 0.068 | locus YNR049C, strain mso1, hits give low values 0.0605 | locus YOR001W, strain rrp6, hits give low values 0.0684 | locus YOR070C, strain gyp1, hits give low values 0.123 | locus YOR080W, strain dia2, hits give low values 0.0682 | locus YOR083W, strain WHI5, hits give low values 0.0692 | locus YOR106W, strain vam3, hits give low values 0.0676 | locus YOR231W, strain MKK1, hits give low values 0.134 | locus YOR265W, strain rbl2, hits give low values 0.0639 | locus YOR270C, strain vph1, hits give low values 0.101 | locus YOR290C, strain snf2, hits give low values 0.0651 | locus YPL051W, strain arl3, hits give low values 0.0708 | locus YPL078C, strain atp4, hits give low values 0.0754 | locus YPL106C, strain sse1, hits give low values 0.111 | locus YPL240C, strain hsp82, hits give low values 0.0667 | locus YPL256C, strain CLN2, hits give low values 0.121
